Compound activity: PubChem BioAssay, National Center for Advancing Translational Sciences (NCATS)
Nrf2 activator – qHTS of Nrf2 Activators; Potency, µM (highest dose often 46.1 µM), for inactives: top-dose activation, actives largely listed as activators; 410,000 compounds, 0.31% hits; AREc32 ARE-luciferase reporter (MCF7-derived line), luminescence, 24 h; AID 624171, 2012; also: potency is read from the fitted curve at half-maximal effect; % of control where 0% means no effect; nearly all actives have a fitted effect of over 65% in size
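Cells of the AREc32 ARE-luciferase line are plated in OPTI-MEM containing 5% FBS and left overnight at 37 deg C. Compounds are pinned in, incubation continues 24 hr, and firefly luciferase signal is then measured.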
D3 antag – qHTS of D3 Dopamine Receptor Antagonist: qHTS; D(3) dopamine receptor (Homo sapiens), P35462; D3R cells, DiscoveRx beta-arrestin luminescence, antagonist mode; hits give low values; max response, negative = inhibition, %; 360,000 compounds, 2.5% hits; in the data active = max response below about -50%; inconclusive = no clear call, values can overlap the other calls; also: % is scaled to controls: 0 for no effect and ±100 for the full control effect
Target sequence (P35462 whole entry, looked up): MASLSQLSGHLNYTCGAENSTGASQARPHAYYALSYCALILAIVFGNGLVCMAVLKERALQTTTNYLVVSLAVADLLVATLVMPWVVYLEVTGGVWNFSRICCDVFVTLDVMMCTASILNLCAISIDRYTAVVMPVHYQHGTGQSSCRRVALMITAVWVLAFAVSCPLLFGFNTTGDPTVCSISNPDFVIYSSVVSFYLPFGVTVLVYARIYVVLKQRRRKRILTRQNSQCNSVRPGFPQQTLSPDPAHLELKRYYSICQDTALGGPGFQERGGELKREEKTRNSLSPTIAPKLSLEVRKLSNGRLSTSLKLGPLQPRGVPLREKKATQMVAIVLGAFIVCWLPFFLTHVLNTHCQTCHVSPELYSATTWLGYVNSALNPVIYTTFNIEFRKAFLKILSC
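Cells plated overnight at 1500 cells/well, then exposed to library compounds with dopamine controls for 90 minutes at 37 degrees C. DiscoveRx reagent added for 30–60 minutes at room temperature; luminescence read, quantitative HTS format.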
GRP78 ERSR act – qHTS for Inducers of the Endoplasmic Reticulum Stress Response (ERSR) in Human Glioma: qHTS. U87-MG GRP78 promoter luciferase reporter, 16 h. Potency, µM, without a hit: top-dose activation, hits mostly activators. 420,000 compounds, 0.02% hits. AID 602332, 2012; also: potency is read from the fitted curve at half-maximal effect; series mostly up to about 76 µM; % of control where 0% means no effect; nearly all actives have a fitted effect of over 35% in size
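Stably transfected U87-MG human glioma cells carrying a GRP78-based luminescent sensor were seeded at 1000 cells/well, pin-dosed with compounds and incubated 16 h. Luciferase reagent was then added, and end-point luminescence was read after 10 min at room temperature.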
D3 ag – qHTS of D3 Dopamine Receptor Agonist: qHTS | max activation, % | 410,000 compounds, 0.58% hits | AID 652048, 2013 | D(3) dopamine receptor (Homo sapiens), P35462 | D3R DiscoveRx beta-arrestin cells, luminescence, 90 min; in the data active = max activation above about 30%; also: 0% is about no effect
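Cells at 1500/well, incubated overnight, then treated with pinned compounds (dopamine as control) for 90 min at 37 degrees C. DiscoveRx reagent added for 30 - 60 minutes at room temperature; luminescence read.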
An asterisk follows results filed as active. Compounds with a hit are over-represented: about 3% of the library has one in this group of screens. Unless noted, calls follow the shape of the dose curve; as a rule, active = well fitted curve in the direction sought with a large enough effect; inconclusive = small, poorly fitted or top-dose-only effect, or another doubt; inactive = no such curve, though single readings can be large; an effect the other way counts as inactive or inconclusive.

Results for Cc1ccc(-c2ccc(=O)n(CC(=O)NCCCN3CCCCC3C)n2)cc1 (configuration not stated) ?
Nrf2 activator: 0%; D3 antag: 0; GRP78 ERSR act: -4%; D3 ag: -13

How did COCCCNC(=O)Cn1cnc2sc(C)c(S(=O)(=O)N3CC(C)CC(C)C3)c2c1=O (configuration not stated) do in these assays?
Nrf2 activator: 0%; D3 antag: -3; GRP78 ERSR act: -4%; D3 ag: 6

What do the screens show for `O=C(COC(=O)c1cc([N+](=O)[O-])ccc1Cl)NC1CCCC1`?
Nrf2 activator: 9%; D3 antag: 2; GRP78 ERSR act: 2%; D3 ag: -6

What do the screens show for `COc1ccc(OCC2c3cc(OC)c(OC)cc3CCN2C(=O)c2ccc(F)cc2)cc1` (configuration not stated)?
Nrf2 activator: 3%; GRP78 ERSR act: -3%; D3 ag: -8

What do the screens show for `C=CCN(CC=C)CCOc1cccc(Oc2ccccc2)c1`?
Nrf2 activator: 3%; D3 antag: -50*; GRP78 ERSR act: -1%; D3 ag: -1

How did N/C(Cc1cccc2ccccc12)=N\O do in these assays?
Nrf2 activator: 2%; D3 antag: 19; GRP78 ERSR act: 0%; D3 ag: 30*

What do the screens show for `COC(=O)c1c(OCc2ccccn2)cc(=O)n2c1CCN(C(=O)c1n[nH]c3c1CCCC3)CC2`?
GRP78 ERSR act: -6%

What do the screens show for `COc1ccc(-c2cnnc(N/N=C/c3ccc(O)c(OC)c3)n2)cc1`?
Nrf2 activator: 11%; D3 antag: 13; GRP78 ERSR act: 3%; D3 ag: 32*

Results for COc1cccc(NC(=O)c2sc(-n3nc(C)c(Cc4ccccc4Cl)c3C)nc2C)c1 ?
Nrf2 activator: 0%; GRP78 ERSR act: -4%; D3 ag: -15

How did Cc1cccn2c(=O)cc(COc3cccc(NC(=O)c4ccccc4F)c3)nc12 do in these assays?
Nrf2 activator: 0%; GRP78 ERSR act: -5%; D3 ag: -21

What do the screens show for `C(=C\c1ccccn1)/c1ccccc1`?
GRP78 ERSR act: -3%

Results for OCC(O)C1OC(c2ccccc2)OC(CO)C1O (configuration not stated) ?
Nrf2 activator: 1%; D3 antag: 15; GRP78 ERSR act: -2%; D3 ag: 31*

How did CCN1CCN(C2=C(Cl)C(=O)N(Cc3ccccc3)C2=O)CC1 do in these assays?
Nrf2 activator: inconclusive; D3 antag: -50*; GRP78 ERSR act: -4%; D3 ag: -7

Results for CCOC(=O)/C(=C\c1ccc(OC)c(OC)c1)C(=O)c1cccnc1 ?
Nrf2 activator: 4%; D3 antag: -50*; GRP78 ERSR act: -2%; D3 ag: -18

How did CCCCN1CC[C@H]2C=CC[C@@H](C(=O)NC3CCCCC3)[C@H]2C1=O do in these assays?
GRP78 ERSR act: 1%

Results for Cc1ccc(S(=O)(=O)N2CCN(CC(=O)Nc3ccc(N4CCOCC4)cc3)CC2)cc1C ?
Nrf2 activator: 0%; D3 antag: -93*; GRP78 ERSR act: -5%; D3 ag: 2

What do the screens show for `CCc1cc(=O)[nH]c(SCC(=O)N2CCC(Cc3ccccc3)CC2)n1`?
Nrf2 activator: -1%; D3 antag: -59*; GRP78 ERSR act: -1%; D3 ag: -20

How did CN1N/C(=C\c2ccccc2)N=C2C(=O)N(C)C(=O)N=C21 do in these assays?
GRP78 ERSR act: -11%

Results for O=C1c2cccc3cccc(c23)C(=O)N1CCCN(C(=O)c1cccs1)c1cccc(F)c1 ?
Nrf2 activator: 3.2µM*; D3 antag: 11; GRP78 ERSR act: 1%; D3 ag: 2

What do the screens show for `COC(=O)c1ccc(CN2CCC3(CCC(CNC(=O)c4ccco4)O3)CC2)cc1` (configuration not stated)?
GRP78 ERSR act: 0%

What do the screens show for `Cc1oc(-c2ccccc2F)nc1CS(=O)(=O)CC(=O)NCCN1CCCC1`?
Nrf2 activator: 0%; D3 antag: 4; GRP78 ERSR act: -4%; D3 ag: -14

What do the screens show for `Cc1ncc(N=Nc2ccccc2)c(-c2ccccc2)n1`?
Nrf2 activator: 4µM*; D3 antag: -1; GRP78 ERSR act: -2%; D3 ag: -5

What do the screens show for `Cc1ccccc1C1(CC(=O)N2CCCCC2C)CC(=O)N(Cc2cccnc2)C1=O` (configuration not stated)?
GRP78 ERSR act: -5%

What do the screens show for `Cc1cc[n+](CC#N)cc1`?
GRP78 ERSR act: -2%

How did COc1cc(/C=C/c2ccc3cccc(O)c3n2)cc(OC)c1OC do in these assays?
Nrf2 activator: inconclusive; D3 antag: -64*; GRP78 ERSR act: 1%; D3 ag: -27

Results for COC(=O)C1CCCCN1Cc1ccc2c(c1)CN(Cc1cn[nH]c1-c1ccc(F)cc1)CCO2 (configuration not stated) ?
GRP78 ERSR act: -3%

How did CCCCCCCCCCCCCCCCn1cc[n+](Cc2ccccc2)c1C do in these assays?
GRP78 ERSR act: -12%

What do the screens show for `O=C(COC(=O)c1cc(S(=O)(=O)N2CCc3ccccc3C2)ccc1Cl)NCc1ccco1`?
Nrf2 activator: inconclusive; D3 antag: -55*; GRP78 ERSR act: 16%; D3 ag: -4

What do the screens show for `COc1cc(OC)c(/C=C/c2cc3ccccc3c[n+]2C)c(OC)c1`?
GRP78 ERSR act: -7%

What do the screens show for `CCCCCCc1cc2cc(S(=O)(=O)c3ccc(F)c(Cl)c3)c(=O)oc2cc1O`?
Nrf2 activator: 0%; D3 antag: 30; GRP78 ERSR act: -3%; D3 ag: 69*

How did CN(C(=O)c1ccc2c(c1)N(Cc1ccccc1F)C(=O)c1ccccc1S2)C1CCCCC1 do in these assays?
Nrf2 activator: -1%; GRP78 ERSR act: -5%; D3 ag: -14

Results for Cc1cc(NC(=O)c2cnc3c(-c4ccccc4)c(C)nn3c2C)ccc1Br ?
Nrf2 activator: 0%; GRP78 ERSR act: -3%; D3 ag: 34*
